This is an account of results in PubChem BioAssay AID504753 (Sanford-Burnham Center for Chemical Genomics, 2011).

For orientation: inhibition means the drop in the measured response relative to a control, in per cent.

The whole screen tested about 2,400 compounds, of which about 820 (34%) were called active. These entries were drawn from the full list. Unmarked numbers belong to inactive results.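 Rule for the calls: active = inhibition of at least 50% at 20 µM in any single replicate; inactive = the rest.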

In this assay the test system is glucose-6-phosphate dehydrogenase-6-phosphogluconolactonase (PfGluPho), Plasmodium falciparum 3D7. The experiment in a line: malaria parasite PfGluPho enzyme inhibition – biochemical, fluorescence intensity, single concentration, confirmation (AID 504753).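 Note: 0% = DMSO with substrate and 100% = DMSO lacking glucose-6-phosphate substrate.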 The note with it: recombinant PfGluPho, NADPH-diaphorase-resazurin fluorescence; at 20 µM; active compounds read high. (In general: Alamar Blue is a resazurin reagent that responds to reducing activity.)
`O=C1NC(=O)N(c2ccccc2)C(=O)/C1=C/c1ccc([N+](=O)[O-])s1`: the inhibition was 64.4% (active).

As to `COC(=O)N(c1ccc(OC)cc1)P1(=S)OCCC(C)O1` (stereo not given), the inhibition was 34.3%.

Consider `O=C(CSC1c2ccccc2-c2ccccc21)N/N=C/c1ccccc1`, for which the inhibition was 35.3%.

`COc1cccc(-c2nc3ccc(N4CCN(C)CC4)cc3[nH]2)c1`: the inhibition was 13.5%.

In the case of `Cc1cc(C)c2c(c1)NP(=S)(c1ccccc1)N2` (stereo not given), the inhibition was -21%.
